Inconclusive results are not listed. Activity calls are given as the source filed them. Unless noted, calls come from the whole dose curve; as a rule, active = well fitted curve in the direction sought with a large enough effect in the repeat runs; inconclusive = weak or mixed curves; inactive = no such curve, though single readings can be large; an effect the other way counts as inactive or inconclusive.
Experiments:
[1] = qHTS assay to identify small molecule agonists of the peroxisome proliferator-activated receptor delta (PPARd) signaling pathway - cell viability counter screen (AID 743211); note: nearly all actives have a fitted effect of over 55% in size
Method in brief: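 Viability was measured as CellTiter-Glo luminescence (30 min, room temperature) in the same wells as the beta-lactamase readout. GeneBLAzer PPARd UAS-bla HEK293H cells received compound after 5 h plating and were incubated 17 h at 37 C.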

[2] = target: Peroxisome proliferator-activated receptor delta (Homo sapiens) (UniProt Q03181); assay: qHTS assay to identify small molecule agonists of the peroxisome proliferator-activated receptor delta (PPARd) signaling pathway (AID 743212; calls by dose curve)
Method in brief: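 Tox21 library screened in GeneBLAzer PPARd UAS-bla HEK293H cells. After compound treatment at 37 C, a FRET-based beta-lactamase substrate was applied for 2 h and fluorescence recorded.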

[3] = qHTS assay to identify small molecule antagonists of the peroxisome proliferator-activated receptor delta (PPARd) signaling pathway - cell viability counter screen (AID 743213); note: nearly all actives have a fitted effect of over 50% in size
Method in brief: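 HEK293H PPARd UAS-bla cells, 5 h pre-incubation, compound + L165041 300 nM final, 17 h 37 C; B/G FRET substrate 2 h RT; then CellTiter-Glo 30 min RT, luminescence.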

[4] = target: Peroxisome proliferator-activated receptor delta (Homo sapiens) (UniProt Q03181); assay: qHTS assay to identify small molecule antagonists of the peroxisome proliferator-activated receptor delta (PPARd) signaling pathway (AID 743215; active = well fitted inhibition curve with a large enough effect in the signal ratio in the repeat runs, not every such curve was filed as active; the % refers to the signal ratio;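 note: cells stimulated with agonist L165041 at 300 nM final during compound exposure; series mostly up to about 62 µM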)
Method in brief: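 Fluorescence from cleaved LiveBLAzer B/G FRET substrate (2 h, room temperature) reports PPARd-driven beta-lactamase in HEK293H UAS-bla cells. Cells had been treated 17 h at 37 C with compound plus 300 nM final L165041.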

[5] = qHTS assay to identify small molecule agonists of the farnesoid-X-receptor (FXR) signaling pathway - cell viability counter screen (AID 743218); note: nearly all actives have a fitted effect of over 45% in size
Method in brief: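 Readout: CellTiter-Glo luminescence, 30 min RT, multiplexed after the FXR-bla FRET reading. HEK 293T FXR-UAS-bla cells received compound 5 h post-plating and were incubated 16 h at 37 C.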

[6] = qHTS assay to identify small molecule antagonists of the farnesoid-X-receptor (FXR) signaling pathway - cell viability counter screen (AID 743221; active = well fitted cell-killing curve with a large enough effect in the repeat runs, not every such curve was filed as active; note: nearly all actives have a fitted effect of over 50% in size)
Method in brief: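 Cytotoxicity counter screen run in the FXR-bla reporter wells: HEK 293T cells exposed to compound with 50 uM (final) chenodeoxycholic acid for 16 h, 37 C, then viability measured by CellTiter-Glo luminescence after 30 min, room temperature.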

[7] = target: Vitamin D3 receptor (Homo sapiens) (UniProt P11473); assay: qHTS assay to identify small molecule agonists of the vitamin D receptor (VDR) signaling pathway (AID 743222; calls by dose curve)
Method in brief: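 Following 4 h attachment at 37C, VDR-bla cells (2,000 per well) received DMSO-dissolved compounds or controls. After 16 h incubation, LiveBLAzer B/G FRET substrate was added and fluorescence read 2 h later at room temperature.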

[8] = target: Vitamin D3 receptor (Homo sapiens) (UniProt P11473); assay: qHTS assay to identify small molecule antagonists of the vitamin D receptor (VDR) signaling pathway (AID 743223; active = well fitted inhibition curve with a large enough effect in the signal ratio in the repeat runs, not every such curve was filed as active; the % refers to the signal ratio)
Method in brief: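 Antagonist mode: compound added to VDR-bla cells alongside agonist 1alpha,25-dihydroxyvitamin D3 (3 nM final), incubation 16 h at 37C. Read-out is LiveBLAzer FRET fluorescence, 2 h at room temperature.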

[9] = target: Bile acid receptor (Homo sapiens) (UniProt Q96RI1); assay: qHTS assay to identify small molecule antagonists of the farnesoid-X-receptor (FXR) signaling pathway (AID 743217; active = well fitted inhibition curve with a large enough effect in the signal ratio in the repeat runs, not every such curve was filed as active; the % refers to the signal ratio)
Method in brief: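 FRET fluorescence after 2 h room-temperature LiveBLAzer loading gives the readout. Prior step: FXR-bla HEK 293T cells, seeded and incubated 5 h, received test compounds plus 50 uM final CDCA for 16 h at 37 °C.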

[10] = target: Bile acid receptor (Homo sapiens) (UniProt Q96RI1); assay: qHTS assay to identify small molecule agonists of the farnesoid-X-receptor (FXR) signaling pathway (AID 743220; active = well fitted activation curve with a large enough effect in the signal ratio in the repeat runs, not every such curve was filed as active; the % refers to the signal ratio)
Method in brief: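 FXR-UAS-bla HEK 293T cells carrying a UAS-driven beta-lactamase reporter were plated for 5 h at 37C/5% CO2, then exposed to DMSO-dissolved Tox21 10K compounds for 16 h at 37C. A LiveBLAzer B/G FRET substrate was loaded for 2 h at room temperature before fluorescence reading.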

Measured: Potency

Sequence of Peroxisome proliferator-activated receptor delta (Homo sapiens) (Q03181 whole entry, looked up): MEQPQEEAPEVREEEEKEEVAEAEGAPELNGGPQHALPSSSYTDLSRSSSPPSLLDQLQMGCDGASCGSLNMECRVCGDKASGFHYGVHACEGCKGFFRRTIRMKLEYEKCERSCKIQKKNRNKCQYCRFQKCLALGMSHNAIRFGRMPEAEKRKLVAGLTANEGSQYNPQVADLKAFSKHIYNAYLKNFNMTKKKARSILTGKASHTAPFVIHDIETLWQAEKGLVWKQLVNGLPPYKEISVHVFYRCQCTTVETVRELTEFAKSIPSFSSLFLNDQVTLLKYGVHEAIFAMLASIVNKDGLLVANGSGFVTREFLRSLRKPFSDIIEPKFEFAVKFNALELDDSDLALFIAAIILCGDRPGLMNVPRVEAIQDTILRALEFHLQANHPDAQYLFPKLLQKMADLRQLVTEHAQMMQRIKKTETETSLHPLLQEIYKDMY
Sequence of Vitamin D3 receptor (Homo sapiens) (P11473 whole entry, looked up): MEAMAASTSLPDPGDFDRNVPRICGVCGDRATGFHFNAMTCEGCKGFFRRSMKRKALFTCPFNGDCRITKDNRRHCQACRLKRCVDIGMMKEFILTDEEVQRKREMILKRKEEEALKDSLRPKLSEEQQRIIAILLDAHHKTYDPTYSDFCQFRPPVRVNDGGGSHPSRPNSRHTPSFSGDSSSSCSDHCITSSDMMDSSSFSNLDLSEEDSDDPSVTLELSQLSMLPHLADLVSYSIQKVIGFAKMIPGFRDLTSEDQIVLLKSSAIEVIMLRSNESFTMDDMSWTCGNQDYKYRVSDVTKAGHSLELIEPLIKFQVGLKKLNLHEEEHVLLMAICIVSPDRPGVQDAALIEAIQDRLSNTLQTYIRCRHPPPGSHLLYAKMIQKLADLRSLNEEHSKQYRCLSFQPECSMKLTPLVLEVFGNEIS
Sequence of Bile acid receptor (Homo sapiens) (Q96RI1 whole entry, looked up): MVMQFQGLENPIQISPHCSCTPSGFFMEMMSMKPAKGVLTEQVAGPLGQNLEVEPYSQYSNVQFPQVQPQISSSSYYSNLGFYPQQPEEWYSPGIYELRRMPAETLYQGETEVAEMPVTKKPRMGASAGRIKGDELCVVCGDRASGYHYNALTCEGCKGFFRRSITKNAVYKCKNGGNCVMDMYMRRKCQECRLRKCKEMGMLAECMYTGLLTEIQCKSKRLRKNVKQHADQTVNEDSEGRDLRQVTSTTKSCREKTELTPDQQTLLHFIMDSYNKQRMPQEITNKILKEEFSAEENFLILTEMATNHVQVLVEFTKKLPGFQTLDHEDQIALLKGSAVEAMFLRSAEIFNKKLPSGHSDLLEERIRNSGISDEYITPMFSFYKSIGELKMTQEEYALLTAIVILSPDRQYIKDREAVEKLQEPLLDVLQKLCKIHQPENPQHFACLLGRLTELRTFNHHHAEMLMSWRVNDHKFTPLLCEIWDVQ

CC(C)(c1ccccc1)c1cc(-n2nc3ccccc3n2)c(O)c(C(C)(C)c2ccccc2)c1
not listed: [9] | [10]
inactive: all other assays above

CCCCCCCCCCCCCCCl
not listed: [9] | [10]
inactive: all other assays above

CCOc1cccc(C2(N3CCN(c4ccccc4)CC3)CCC(C)CC2)c1 (stereo not drawn)
not listed: [6] | [9] | [10]
inactive: all other assays above

O=C(NCNC(=O)NC1C(=O)NC(=O)N1CO)NC1C(=O)NC(=O)N1CO (stereo not drawn)
inactive: [1] | [2] | [3] | [9] | [5] | [6]

Cc1ccccc1
not listed: [9] | [10]
inactive: all other assays above

CCCCCCCCCCCCN(C)C
not listed: [3] | [10]
inactive: all other assays above

O=C(Cc1ccccc1)c1ccccc1
inactive: [1] | [2] | [3] | [9] | [5] | [8]

C[N+]1(CCC(C(N)=O)(c2ccccc2)c2ccccc2)CCCCC1
inactive: [1] | [2] | [4] | [9] | [5] | [6]

CN(C1CCCCC1)C1CCCCC1
not listed: [9] | [10]
inactive: all other assays above

C=CCN1C[C@H](C)N([C@H](c2ccc(C(=O)N(CC)CC)cc2)c2cccc(OC)c2)C[C@H]1C
not listed: [9] | [10]
inactive: all other assays above

CCCCCl
not listed: [3] | [6] | [8]
inactive: all other assays above

CCOP(=S)(OCC)Oc1ccc(S(C)=O)cc1 (stereo not drawn)
not listed: [7] | [9] | [10]
inactive: all other assays above

CCCCOC(=O)CCC(=O)OCCCC
inactive: [1] | [2] | [3] | [5] | [6]

CCOP(=O)(SC(C)CC)N1CCSC1=O (stereo not drawn)
inactive: [1] | [2] | [3] | [4] | [5] | [8]
